For orientation: inhibition means the drop in the measured response relative to a control, in per cent.

Holding throughout (assay type): functional
Experiment [1] concerns the target Solute carrier family 2, facilitated glucose transporter member 1 (Homo sapiens) (UniProt P11166). Nature of the experiment: ST_JUDE_LEISH: Cytotoxicity at 2uM final concentration against transgenic Leishmania Mexicana promastigotes LmGLUT1 that are glucose transport deficient and complemented with the human glucose transporter GLUT1. Activity is measured by DNA content using SYBR green in vitro.

Experiment [2] has as its target Hexose transporter 1 (Plasmodium falciparum) (UniProt O97467). Put plainly: ST_JUDE_LEISH: Cytotoxicity at 2uM final concentration against transgenic Leishmania Mexicana promastigotes LmPfHT that are glucose transport deficient and complemented with the Plasmodium falciparum hexose transporter. Activity is measured by DNA content using SYBR green in vitro.
For experiment [3], the target named is Glucose transporter (Leishmania mexicana) (UniProt O61059). Nature of the experiment: ST_JUDE_LEISH: Cytotoxicity at 2uM final concentration against transgenic Leishmania Mexicana promastigotes LmGT2 that are glucose transport deficient and complemented with the L. Mexicana glucose transporter 2. Activity is measured by DNA content using SYBR green in vitro.

Chain of Solute carrier family 2, facilitated glucose transporter member 1 (Homo sapiens) (P11166 whole entry): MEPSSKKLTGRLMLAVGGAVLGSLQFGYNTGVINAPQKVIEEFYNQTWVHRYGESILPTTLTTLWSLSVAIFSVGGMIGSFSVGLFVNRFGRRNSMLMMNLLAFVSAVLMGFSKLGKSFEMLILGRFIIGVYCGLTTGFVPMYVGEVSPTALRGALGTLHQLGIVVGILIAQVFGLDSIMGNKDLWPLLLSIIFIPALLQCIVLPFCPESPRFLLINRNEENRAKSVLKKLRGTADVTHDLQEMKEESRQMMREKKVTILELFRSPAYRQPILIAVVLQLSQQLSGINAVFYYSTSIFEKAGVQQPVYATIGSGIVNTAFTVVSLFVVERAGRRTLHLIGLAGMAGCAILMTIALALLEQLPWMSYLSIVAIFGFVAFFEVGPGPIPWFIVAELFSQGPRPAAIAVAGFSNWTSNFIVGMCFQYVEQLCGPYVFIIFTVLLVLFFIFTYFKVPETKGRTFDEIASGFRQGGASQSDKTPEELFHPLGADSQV

For `CN1CCCc2ccc(NC(=O)C=Cc3ccc(-c4ccc(F)cc4F)o3)cc2C1`, the inhibition in experiment [1] was determined as 0.88%; in experiment [2], 0.81%; in experiment [3], 2.73%.

As for `Cc1ccc(-c2nc(N3CCN(C(=O)c4ccco4)CC3)c3ccccc3n2)cc1`, the inhibition in experiment [1] was determined as 2.55%; in experiment [2] it was 0.57%; in experiment [3] it was 0.1%.

As to `Cc1cc(C(=O)Nc2ccc3c(ccn3C3CCCN(Cc4ccc(C(F)(F)F)cc4F)CC3)c2)no1` (stereo not drawn), the results for the inhibition in experiment [1], in experiment [2] and in experiment [3] were -0.37%, 0.5% and -0.5%, respectively.

Consider `CCc1cn(C)c2c(N3CCCC3=O)cc(C(=O)N[C@@H](Cc3ccccc3)[C@H](O)CNCc3cccc(OC)c3)cc12`, for which the results for the inhibition in experiment [1], in experiment [2] and in experiment [3] were 2.48%, 2.2% and 2.88%, respectively.

Take `CCOC(=O)c1cc(Cl)cc(Cl)c1OCCCON1C(=N)N=C(N)NC1(C)C`: the inhibition stood at 0.88% in experiment [1], 0.77% in experiment [2] and 1.35% in experiment [3].

For `COc1c(C2CCN(CCCCNC(=O)c3ccc(-c4ccc(Cl)cc4)cn3)CC2)ccc2c1CCCC2`, the inhibition in experiment [1] is -1.51%; in experiment [2] it was -0.19%; in experiment [3] it was -2.15%.

In the case of `O=C(/C=C/c1ccc(Cl)c(Cl)c1)NCCCCCN1CCCN(C(=O)Nc2cccc(Cl)c2)CC1`, the results for the inhibition in experiment [1], in experiment [2] and in experiment [3] were 0.54%, 0.75% and 3.37%, respectively.

On to `COc1ccc(CN2CCCN(Cc3ccc(C(=O)Nc4ccc(Cl)cc4)cc3)CC2)cc1`, for which the values for the inhibition in experiment [1], in experiment [2] and in experiment [3] were 4.35%, 5.51% and 6.65%, respectively.

Turning to `CC(Cc1ccc(C(=O)OC(c2ccccc2)c2ccccc2)cc1)NCC(O)c1ccccc1` (stereo not drawn), the figures for the inhibition in experiment [1], in experiment [2] and in experiment [3] were 0.9%, 0.98% and -0.61%, respectively.

With `CCCCCC(C)NC[C@@H](O)[C@H](Cc1ccccc1)NC(=O)c1cc(NCC)cc(N2CCCCS2(=O)=O)c1` (stereo partly drawn), the inhibition in experiment [1] was -0.71%; in experiment [2], 1.3%; in experiment [3], 0.36%.

As to `Cc1noc(C)c1-c1ccc2c(Nc3ccccc3C(C)(C)C)c(C(=O)NC3CCCC3)cnc2c1`, the inhibition in experiment [1] is 2.07%; in experiment [2], 1.46%; in experiment [3] it was -0.58%.

For `Cc1cc2cc(-c3ccc(CN)cc3)ccc2nc1N`, the inhibition in experiment [1] is -1.44%; in experiment [2] it was 1.71%; in experiment [3] it was -3.5%.

Turning to `O=C(Nc1ccc(-c2nc3ccccc3[nH]2)cc1)c1ccc(N2CCCC2)c([N+](=O)[O-])c1`, the inhibition in experiment [1] turned out to be 0.71%; in experiment [2] it was 2.01%; in experiment [3], 1.2%.

Consider `Cc1c(CNCCCNc2cc(=O)c3ccccc3[nH]2)sc(C(F)=C(F)F)c1Br`, for which the inhibition came to 6.84% in experiment [1], 5.03% in experiment [2] and 5.8% in experiment [3].

On to `CCOc1cc(C(=O)NCc2cccc(C(F)(F)F)c2)ccc1-c1nc2cc(Cl)ccc2[nH]1`, for which the inhibition was 2.15% in experiment [1], 2.24% in experiment [2] and 1.82% in experiment [3].

On to `CC1CCCN(Cc2cc(Cl)cc(Cl)c2O)C1` (stereo not drawn), for which the inhibition in experiment [1] was -1.08%; in experiment [2] it was -0.95%; in experiment [3], -1.76%.

Take `S=c1nc(-c2ccccc2)n2ccsc2n1`: the inhibition is 1.86% in experiment [1], 2% in experiment [2] and 2.44% in experiment [3].

On to `Cc1cc(OCCCNc2nc(NCCc3ccc(O)cc3)nc(N3CCNCC3)n2)c(Cl)c(C)c1Cl`, for which the values for the inhibition in experiment [1], in experiment [2] and in experiment [3] were 0.58%, 1.22% and 0.27%, respectively.

As for `Cc1cccc(-c2cccc(CNc3nc(NCCc4ccc(O)cc4)nc(N4CCNCC4)n3)c2)c1`, the values for the inhibition in experiment [1], in experiment [2] and in experiment [3] were 2.88%, 3.88% and 2.83%, respectively.

Turning to `C[C@H](NC(=O)c1c(CN2CCN(C(=O)C(C)(C)C)CC2)c(-c2cccs2)nc2ccccc12)C1CCCCC1`, the inhibition is 6.07% in experiment [1], 5.13% in experiment [2] and 2.24% in experiment [3].

In the case of `NCc1ccc(-c2ccccc2CNC2CCN(Cc3ccccc3)CC2)cc1`, the results for the inhibition in experiment [1], in experiment [2] and in experiment [3] were 2.4%, 2.46% and 1.44%, respectively.

`COc1cc(Cc2cnc(N)nc2N)cc(OCCCCC2SC(=O)NC2=O)c1Br` (stereo not drawn): the inhibition in experiment [1] stood at 6.08%; in experiment [2], 4.54%; in experiment [3] it was 5.43%.

Consider `N=C(N)Nc1nccc(NCc2ccccc2)n1`, for which the inhibition was -2.64% in experiment [1], -0.68% in experiment [2] and -0.48% in experiment [3].

Take `COc1ccc2nc(Nc3nc4cnccc4[nH]3)sc2c1`: the inhibition came to 4.17% in experiment [1], 4.93% in experiment [2] and 5.34% in experiment [3].

As to `COC(=O)c1noc(C)c1I`, the inhibition in experiment [1] was found to be 0.86%; in experiment [2] it was 0.08%; in experiment [3], 0.59%.

`O=C(/C=C/c1ccc(Cl)c(Cl)c1)NCCCCCN1CCC(C(=O)Nc2ccc(Cl)cc2)CC1`: the inhibition in experiment [1] was 1.92%; in experiment [2], 0.72%; in experiment [3], 2.78%.

Take `O=C(Nc1cccc(C(F)(F)F)c1)c1ccc(S(=O)(=O)NC2CCN(CC3CCCCC3)CC2)cc1`: the inhibition was 1.83% in experiment [1], 1.62% in experiment [2] and 5.57% in experiment [3].

Regarding `CCNCCCC(C)Nc1ccnc2cc(Cl)ccc12` (stereo not drawn), the inhibition in experiment [1] was -2.28%; in experiment [2], -2.68%; in experiment [3], -2.34%.

`O=C(c1ccc(O)c(-c2cc(Cl)cc(Cl)c2)c1)N(CCO)CCO`: the inhibition in experiment [1] is 2.23%; in experiment [2], 1.98%; in experiment [3], 3.14%.

As to `FC(F)(F)COc1c(CCNCCCCNCCc2ccc3ccccc3c2OCC(F)(F)F)ccc2ccccc12`, the inhibition in experiment [1] amounted to 105%; in experiment [2], 103%; in experiment [3], 108%.

`CN1CCCC(CN2CCN(Cc3cccc(-c4cccc(-c5nc6ccccc6[nH]5)c4)c3)CC2)C1` (stereo not drawn): the inhibition in experiment [1] was 1.59%; in experiment [2] it was 2.2%; in experiment [3], -0.86%.

For `COc1cc(C(=O)N2CCOC(CCN3CCC[C@H]3C(=O)Nc3ccccc3)(c3ccc(Cl)c(Cl)c3)C2)cc(OC)c1OC` (stereo partly drawn), the inhibition is 6.58% in experiment [1], 5.14% in experiment [2] and 2.89% in experiment [3].

Consider `COc1ccc(Nc2ncc3c(-c4cccc(NC(=O)CC(C)C)c4)c[nH]c3n2)cc1OC`, for which the inhibition worked out at 7.31% in experiment [1], 8.48% in experiment [2] and 6.64% in experiment [3].

Take `Fc1ccc2[nH]c(-c3ccc(-c4cccc(CN5CCCCC5)c4)cc3)nc2c1`: the inhibition was found to be 1.59% in experiment [1], 1.72% in experiment [2] and 1.72% in experiment [3].

With `CC(C)Cn1cc(C2CCN(CCN3CCC(CNC(=O)c4ccc(-c5ccc(C#N)cc5)cc4)CC3)CC2)c2ccccc21`, the inhibition in experiment [1] came out at 2.71%; in experiment [2] it was 5.31%; in experiment [3], 2.53%.

Take `O=c1nc(NCCCNCc2cc3c(Cl)cc(Cl)cc3[nH]2)[nH]c2ccsc12`: the inhibition in experiment [1] is 81.4%; in experiment [2], 96.7%; in experiment [3], 83.9%.

Values taken from ChEMBL document CHEMBL3433997, “St. Jude Leishmania screening dataset” (2016).
